# High-throughput results: PubChem BioAssay, National Center for Advancing Translational Sciences (NCATS)
# In the library only some 9.3% were active in any assay of this set; here they are far more common.
# Sm TGR inh = inhibitors of Schistosoma mansoni thioredoxin glutathione reductase | Q962Y6 | purified TGR, DTNB reduction, TNB absorbance 405 nm | Potency, µM (titrated, usually from 114 µM), for the others: at the top dose activity change, negative = inhibition, actives largely listed as inhibitors | hit rate 3% among 360,000; further: potency means the concentration at half of the fitted maximal effect; nearly all actives have a fitted effect of over 60% in size
#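 Kinetic colorimetric format: TGR-catalysed, NADPH-driven DTNB reduction monitored via TNB absorbance. Enzyme dispensed at 20 nM; compound exposure 15 min at room temperature before reaction start.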
# Vaccinia mCherry = vaccinia inhibition (mCherry reporter) | Vaccinia virus mCherry reporter infection, fluorescence | Potency, µM (highest dose often 36.5 µM), without a hit: at the top dose activity change, negative = inhibition, usual class: inhibitors | hit rate 0.63% among 310,000; calls by dose curve; tested in A549 cells; further: potency means the concentration at half of the fitted maximal effect; nearly all actives have a fitted effect of over 35% in size
# HCV inh = inhibitors of hepatitis C virus infection; Huh7.5.1 HCVcc-Cre infection, luciferase reporter, 44 h; Potency, µM (highest dose often 41.8 µM), for inactives: at the top dose activity change, negative = inhibition, hits mostly inhibitors; AID 651820; hit rate 3.4% among 340,000; further: potency means the concentration at half of the fitted maximal effect
#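 Compounds are dispensed onto cells plated 4 h earlier at 1,000 per well, with HCVcc-Cre virus (about 0.5 moi) added next. Following 44 h of culture, luminescent signal is measured for 15 sec after 15 min with substrate at room temperature.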
# Vaccinia Venus = vaccinia inhibition (Venus reporter); Vaccinia virus Venus reporter expression, fluorescence; Potency, µM (highest dose often 36.5 µM), inactives show top-dose activity change, negative = inhibition, most hits filed as inhibitors; hit rate 0.46% among 330,000; calls by dose curve; tested in A549 cells; further: potency means the concentration at half of the fitted maximal effect; nearly all actives have a fitted effect of over 30% in size
# FMDV antiviral = antivirals against foot and mouth disease virus; FMDV antiviral cell-based qHTS; Potency, µM (series often up to 57.9 µM), for inactives: at the top dose activity change, negative = inhibition, most hits filed as inhibitors; hit rate 1.2% among 410,000; calls by dose curve; tested in HEK293T cells; further: read-out not given here; potency means the concentration at half of the fitted maximal effect; nearly all actives have a fitted effect of over 45% in size
# HCMV inh = inhibitors of human cytomegalovirus | HFF cells, HCMV-luciferase reporter, 72 h; active compounds read low | activity change, negative = inhibition, % at 57.5 µM | hit rate 4.5% among 410,000; in the data active means activity change below about -60%; inconclusive means no clear call, values can overlap the other calls; inactive means above about -39%
#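 Inhibition of viral replication was scored as loss of reporter luminescence in HFFs infected with HCMV-luciferase (MOI 1 PFU/cell) for 72 h; compounds tested at 2 doses, normalized to buffer and Salinomycin controls.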
# Numbers without * were called inactive; i = inactive; ? = inconclusive; / = no result given; + = active, no number; [ ] = another dose, or the depositor's remark. Unless noted, the call rests on the fitted dose curve; in most records, active means well fitted curve in the direction sought with a large enough effect; inconclusive means small, poorly fitted or top-dose-only effect, or another doubt; inactive means no such curve, though single readings can be large; an effect the other way counts as inactive or inconclusive. On the % scale 0 is the no-effect control and ±100 the full control effect.
SMILES,Sm TGR inh,Vaccinia mCherry,HCV inh,Vaccinia Venus,FMDV antiviral,HCMV inh
Cc1ccc(C)c(OCCn2cc(C(=O)O)c3ccccc32)c1,4%,i,-13%,-10%,-15%,8
CC(C)(C)n1nnnc1C(c1ccccc1)N1CCN(c2ccccn2)CC1 (centres undefined),/,-1%,/,-7%,-19%,-28
OC[C@@H](O)COc1cccc2ccccc12,/,/,/,/,6%,/
Cc1cc(NC(=O)CN2C(=O)CC(c3ccco3)Sc3ccccc32)no1 (centres undefined),16µM*,i,35µM*,-5%,-2%,/
O=C(Nc1ccccc1)Nc1nnc(CSCc2ccccc2Cl)s1,0%,?,26%,?,0%,?
COc1ccc2nc(NC(=O)c3nc(S(=O)(=O)Cc4ccccc4F)ncc3Cl)sc2c1,-12%,-7%,/,1%,?,-88*
Cc1ccccc1/C=C/c1cccc[n+]1C,-3%,/,6.3µM*,/,-7%,?
CC(NC(=O)Cn1ncc(Cl)c(Cl)c1=O)C12CC3CC(CC(C3)C1)C2 (centres undefined),40µM*,?,10µM*,?,?,/
Cc1cc(=O)c2cc(C(=O)Nc3ccccc3C)ccc2[nH]1,3%,0%,/,1%,-5%,-11
CCCCOC(=O)N1CCOCCOCCOCCOCC1,5%,i,8%,-12%,-6%,10
CCOc1ccccc1CNc1ncnc2c1nc1n2CCCC1,0%,i,/,-6%,-1%,-81*
CCOC(=O)c1c(N)n(CCCOC(=O)c2ccco2)c2nc3ccccc3nc12,3%,?,11µM*,10µM*,?,-21
O=S(=O)(c1ccccc1)N1CCN(Cc2ccccc2)CC1,-7%,3%,12%,-13%,-11%,-5
CCC1=Nc2cc(C(=O)NCCN3CCOCC3)ccc2Sc2ccc(C)cc21,4%,/,?,/,-8%,-17
CCN(CC)C(=O)COc1ccc(/C(C)=N/Nc2ncc(Cl)cc2Cl)cc1,-9%,/,11µM*,/,-13%,-9
O=C(O)c1ccc(N2C(=O)CC(N3CCN(c4cccc(Cl)c4)CC3)C2=O)cc1 (centres undefined),50µM*,/,17%,/,0%,29
COc1ccc(NC(=O)NCCc2c[nH]c3ccccc23)c(OC)c1,-13%,/,-19%,/,-21%,19
Cc1ccc(NC(=S)Nc2ccc(S(=O)(=O)Nc3ncccn3)cc2)c(C)c1,-7%,-6%[7.34 µM],2%,-5%[7.34 µM],-11%,-32
Cc1ccc(O)c(NC(=O)COCc2cc(-c3ccco3)on2)c1,-4%,-8%,/,-28%,-8%,+
CC(C)CNC(=O)c1ccccc1Oc1ccccc1,8%,/,-1%,-13%,-29%,-36
Cc1sc2ncnc(NCC3CCCO3)c2c1C (centres undefined),8%,i[1.46 µM],13µM*,-22%,28µM*,-29
COc1ccc([C@H]2CC(=O)C=C(c3cccc4c3Oc3ccccc3S4)C2)cc1OC,4%,?,13µM*,?,?,56
Cc1sc2nc(SCC(=O)Nc3c(C)n(C)n(-c4ccccc4)c3=O)n(C)c(=O)c2c1C,-10%,/,-25%,/,-12%,-10
CN(NC(=O)/C=C/C(=O)O)c1ncc(C(F)(F)F)cc1Cl,20µM*,i,4%,-10%,-9%,3
Cc1c(P(=S)(c2ccccc2)c2ccccc2)[n+]2ccccc2n1C,59%,/,?,/,-18%,-64*
SMILES,Sm TGR inh,Vaccinia mCherry,HCV inh,Vaccinia Venus,FMDV antiviral,HCMV inh
CCOC(=O)C1=C(C)n2c(s/c(=C/c3cccc([N+](=O)[O-])c3)c2=O)=NC1c1ccc(O)c(OC)c1 (centres undefined),3%,/,8.9µM*,/,?,-3
COc1cccc(Nc2nc(-c3sc(NC(=O)c4ccccc4)nc3C)cs2)c1,-1%,-27%,-19%,?,-18%,-61*
CCCC1=Nc2cc(C(=O)N3CCN(c4ccccn4)CC3)ccc2Sc2ccc(C)cc21,-2%,-6%,11µM*,-14%,-30%,-38
O=C(NCCC1=CCCCC1)C1CCN(C(=O)Nc2ccccc2)CC1,7%,/,-16%,/,-1%,-17
CC(=O)NCc1ccc(S(=O)(=O)N/N=C/c2ccc(Br)cc2)cc1,-12%,i,?,6%,113%,4
C/C(=N\NC(=O)Cc1ccc(Cl)cc1)c1ccc(F)cc1,?,/,-13%,/,-16%,0
CCOC(=O)Cc1ccc(NC(=O)n2ncc3c(C)cccc32)cc1,7%,-10%,/,-10%,21%,-74*
COc1ccc(C2SCC(=O)Nc3c2c(=O)[nH]n3C2CCCCCC2)cc1 (centres undefined),40µM*,/,12%,/,-28%,27
COc1cc(/C=N/NC(=Nc2ccc(C)cc2)c2nc3ccccc3s2)ccc1O,-15%,/,?,/,18µM*,-68*
COc1cc(SC)ccc1C(=O)Nc1ccc(C)cc1,0%,-16%,?,?,2%,54
Cc1nc2nc(-c3ccc(F)cc3)cn2nc1C,39%,-14%,9%,-8%,-26%,205
COCc1cc(CN2CCCC2)c(O)c2ncccc12,?,14µM*,2.8µM*,?,/,-95*
COC(=O)CCN(C)CCC(=O)OC,16%,/,34%,-12%,-11%,20
Cc1ccc(CNC(=O)CCS(=O)(=O)c2cc(Br)cc3c2N(C(=O)C2CC2)CC3)o1,28µM*,/,-8%,-20%,-10%,30
CCOC(=O)C1(c2ccccc2)CCN(CCC(C#N)(c2ccccc2)c2ccccc2)CC1,/,-5%,-58%,-17%,?,-86*
COc1cc(SC)ccc1C(=O)Nc1ncc(C)s1,7%,/,?,/,10µM*,-82*
O=C(c1cc(S(=O)(=O)N2CCOCC2)ccc1F)N1CCc2ccccc21,/,/,?,/,0%,-12
C/C=C/C(=O)N1c2ccccc2C(C)=CC1(C)C,3%,-14%,0%,-9%,-22%,7
OC(COc1ccc(F)cc1)CN1CCN(CC(O)COc2ccc(F)cc2)CC1 (centres undefined),-5%,-7%,32µM*,-11%,1%,5
Cc1ccc(S(=O)(=O)N2CCc3ccccc3C2)cc1,?,/,-12%,/,9%,-26
